# Results: PubChem BioAssay AID1210 (NMMLSC, 2008)
# The source made the active and inactive calls.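 Rule for the calls: active = blocks over 70% of labeled estradiol binding at 10 µM, or over a set limit at 100 nM; inactive = the rest.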
# Target: Estrogen receptor beta (Homo sapiens) (UniProt Q92731)
# Assay: displacement of fluorescent estrogen from ERbeta – cell-based, Cos7 ERbeta-GFP, flow cytometry, primary screen (AID 1210);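 note: 0% = DMSO vehicle wells and 100% = complete loss of labeled estradiol signal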
# Conditions: fluorescent estrogen binding, at 10 µM, stronger effect = higher value
# Estrogen receptor beta (Homo sapiens), sequence (Q92731 whole entry, looked up): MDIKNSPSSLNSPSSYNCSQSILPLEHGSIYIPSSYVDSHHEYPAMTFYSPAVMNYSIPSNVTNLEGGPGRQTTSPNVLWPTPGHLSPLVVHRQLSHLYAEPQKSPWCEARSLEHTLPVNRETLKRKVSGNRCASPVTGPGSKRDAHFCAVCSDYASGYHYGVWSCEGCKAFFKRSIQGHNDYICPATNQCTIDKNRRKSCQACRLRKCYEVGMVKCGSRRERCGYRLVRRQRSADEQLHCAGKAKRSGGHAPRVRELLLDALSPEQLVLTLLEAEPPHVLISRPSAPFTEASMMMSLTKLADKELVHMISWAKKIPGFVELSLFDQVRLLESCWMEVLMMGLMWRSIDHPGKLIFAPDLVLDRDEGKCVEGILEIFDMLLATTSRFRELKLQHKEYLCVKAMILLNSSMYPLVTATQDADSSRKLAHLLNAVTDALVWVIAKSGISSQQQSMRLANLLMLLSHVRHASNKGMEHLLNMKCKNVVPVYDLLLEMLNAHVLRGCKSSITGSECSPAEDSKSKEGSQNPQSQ
row,Compound,inhibition
1,COc1cc2c(cc1O)CC[n+]1cc3c(OC)c(OC)ccc3cc1-2,25% (inactive)
2,Cc1nnc(Oc2ccccc2F)c2ccccc12,47% (inactive)
3,NS(=O)(=O)c1ccc2c(c1)C1C=CCC1C(C1CC=CCC1)N2 (stereo unspecified),14% (inactive)
4,COc1cccc2sc(Nc3nnc(-c4ccc(F)cc4)o3)nc12,33% (inactive)
5,CC1(C)N=C(N)N=C(N)N1c1ccc(C(=O)O)cc1,22% (inactive)
6,Cc1ccc(C)c(SCC(=O)OCC(=O)c2ccco2)c1,50% (inactive)
7,O=C(Nc1ccccc1[N+](=O)[O-])C1=C(O)CCn2c1nc1ccccc12,37% (inactive)
8,O=C(COC(=O)c1ccccc1)NCc1ccco1,67% (inactive)
9,Nc1ccc2nc(-c3ccc(Cl)cc3)[nH]c2c1,42% (inactive)
10,CSc1ccc(S(=O)(=O)Nc2cccc(F)c2)cc1,21% (active)
11,CSc1ccccc1NC(=O)c1noc2c1CCC2,26% (inactive)
12,CC(O)C1CCC2C3CC[C@H]4CC(O)CCC4(C)C3CC3(OCCO3)C12C (stereo partly specified),18% (inactive)
13,NC(=O)c1c(NC(=O)c2cc3ccccc3o2)sc2c1CCC2,18% (inactive)
14,O=C(Cc1cccs1)Nc1ccc(S(=O)(=O)Nc2ncccn2)cc1,62% (inactive)
15,Cc1ccc(C)n1-c1sccc1C(=O)O,18% (inactive)
16,COc1ccc(C2CC(c3ccccc3)=NN2C(=O)CSc2nccc(=O)[nH]2)cc1 (stereo unspecified),33% (inactive)
17,O=C(Oc1cccc(-c2cnc3ccccc3n2)c1)c1ccco1,9% (inactive)
18,CC(C)(C)NC(=O)c1ccc2c(c1)C1C3CCC(C3)C1C(c1ccccc1)N2 (stereo unspecified),3% (inactive)
19,COC(=O)c1ccc(CC(=O)c2c(C)cc(O)cc2O)o1,62% (inactive)

row,Compound,inhibition
1,O=C(NC1CCN(C(=O)N2c3ccccc3Sc3ccccc32)CC1)c1ccccc1Cl,18% (inactive)
2,COc1ccc2nc3oc(C(=O)N4CCN(c5cccc(C(F)(F)F)c5)CC4)cc3cc2c1,24% (inactive)
3,O=C(COC(=O)CCC(=O)c1cccs1)NCc1ccco1,54% (inactive)
4,O=C(O)c1cc(Cl)c2c(c1)[C@@H]1C=CC[C@@H]1[C@H](c1ccc(S(=O)(=O)N3CCOCC3)cc1)N2,45% (inactive)
5,Cc1c(C(=O)OCc2ccccc2)[nH]c2c1C(=O)CC(c1ccco1)C2 (stereo unspecified),45% (inactive)
6,COc1ccc(-c2ccc(-c3noc(-c4cccs4)n3)c(OC)n2)cc1,63% (inactive)
7,Cc1ccc(C(=O)ONc2ccc(N=NC(=O)c3ccccc3O)cc2)cc1,58% (inactive)
8,COc1ccc(/C=N/NC(=O)c2nc(-c3ccccc3)n(-c3ccccc3)n2)c(O)c1,45% (inactive)
9,COc1cc2cc(C(c3nnnn3C3CCCC3)N3CCc4ccccc43)c(=O)[nH]c2cc1OC (stereo unspecified),37% (inactive)
10,CCn1c(SCC(=O)Nc2ccc3c(c2)oc2ccccc23)nnc1-c1ccc(N)cc1,56% (inactive)
11,O=C1C(c2ccnc3ccccc23)=C(O)c2ccccc21,60% (inactive)
12,Cc1cccc(N2CSC3=C(C#N)C(c4ccc(C)o4)CC(=O)N3C2)c1 (stereo unspecified),35% (inactive)
13,Cc1nn(-c2ccccc2)c(/N=C/c2ccc(O)cc2)c1-c1ccccc1,78% (active)
14,NNc1nc2sc3c(c2c(=O)[nH]1)CCc1ccccc1-3,23% (inactive)
15,Oc1ccc(-c2nc(-c3ccc(O)c(O)c3)cs2)cc1,55% (inactive)
16,O=C(NCc1ccco1)c1cc2c(s1)CSC2,32% (inactive)
17,CCCSC1=N/C(=C\C=C\c2ccco2)C(=O)S1,47% (inactive)
18,COC(=O)c1ccc(C2Nc3ccc(/C(C)=N/NC(=O)C(OC)c4ccccc4)cc3C3C=CCC32)cc1 (stereo unspecified),22% (inactive)
19,CC(=O)c1ccc(NC(=S)N2CCC(O)CC2)cc1,41% (inactive)

# Same assay, conditions: fluorescent estrogen binding, ligand binding inhibition, at 0.1 µM, stronger effect = higher value
row,Compound,inhibition [%]
1,COc1cc2c(cc1O)CC[n+]1cc3c(OC)c(OC)ccc3cc1-2,23
2,Cc1nnc(Oc2ccccc2F)c2ccccc12,38
3,NS(=O)(=O)c1ccc2c(c1)C1C=CCC1C(C1CC=CCC1)N2 (stereo unspecified),2
4,COc1cccc2sc(Nc3nnc(-c4ccc(F)cc4)o3)nc12,17
5,CC1(C)N=C(N)N=C(N)N1c1ccc(C(=O)O)cc1,11
6,Cc1ccc(C)c(SCC(=O)OCC(=O)c2ccco2)c1,57
7,O=C(Nc1ccccc1[N+](=O)[O-])C1=C(O)CCn2c1nc1ccccc12,46
8,O=C(COC(=O)c1ccccc1)NCc1ccco1,16
9,Nc1ccc2nc(-c3ccc(Cl)cc3)[nH]c2c1,16
10,CSc1ccc(S(=O)(=O)Nc2cccc(F)c2)cc1,75
11,CSc1ccccc1NC(=O)c1noc2c1CCC2,12
12,CC(O)C1CCC2C3CC[C@H]4CC(O)CCC4(C)C3CC3(OCCO3)C12C (stereo partly specified),13
13,NC(=O)c1c(NC(=O)c2cc3ccccc3o2)sc2c1CCC2,54
14,O=C(Cc1cccs1)Nc1ccc(S(=O)(=O)Nc2ncccn2)cc1,1
15,Cc1ccc(C)n1-c1sccc1C(=O)O,26
16,COc1ccc(C2CC(c3ccccc3)=NN2C(=O)CSc2nccc(=O)[nH]2)cc1 (stereo unspecified),37
17,O=C(Oc1cccc(-c2cnc3ccccc3n2)c1)c1ccco1,4
18,CC(C)(C)NC(=O)c1ccc2c(c1)C1C3CCC(C3)C1C(c1ccccc1)N2 (stereo unspecified),64
19,COC(=O)c1ccc(CC(=O)c2c(C)cc(O)cc2O)o1,22

row,Compound,inhibition [%]
1,O=C(NC1CCN(C(=O)N2c3ccccc3Sc3ccccc32)CC1)c1ccccc1Cl,23
2,COc1ccc2nc3oc(C(=O)N4CCN(c5cccc(C(F)(F)F)c5)CC4)cc3cc2c1,47
3,O=C(COC(=O)CCC(=O)c1cccs1)NCc1ccco1,12
4,O=C(O)c1cc(Cl)c2c(c1)[C@@H]1C=CC[C@@H]1[C@H](c1ccc(S(=O)(=O)N3CCOCC3)cc1)N2,8
5,Cc1c(C(=O)OCc2ccccc2)[nH]c2c1C(=O)CC(c1ccco1)C2 (stereo unspecified),17
6,COc1ccc(-c2ccc(-c3noc(-c4cccs4)n3)c(OC)n2)cc1,20
7,Cc1ccc(C(=O)ONc2ccc(N=NC(=O)c3ccccc3O)cc2)cc1,28
8,COc1ccc(/C=N/NC(=O)c2nc(-c3ccccc3)n(-c3ccccc3)n2)c(O)c1,33
9,COc1cc2cc(C(c3nnnn3C3CCCC3)N3CCc4ccccc43)c(=O)[nH]c2cc1OC (stereo unspecified),25
10,CCn1c(SCC(=O)Nc2ccc3c(c2)oc2ccccc23)nnc1-c1ccc(N)cc1,18
11,O=C1C(c2ccnc3ccccc23)=C(O)c2ccccc21,18
12,Cc1cccc(N2CSC3=C(C#N)C(c4ccc(C)o4)CC(=O)N3C2)c1 (stereo unspecified),21
13,Cc1nn(-c2ccccc2)c(/N=C/c2ccc(O)cc2)c1-c1ccccc1,44
14,NNc1nc2sc3c(c2c(=O)[nH]1)CCc1ccccc1-3,37
15,Oc1ccc(-c2nc(-c3ccc(O)c(O)c3)cs2)cc1,54
16,O=C(NCc1ccco1)c1cc2c(s1)CSC2,12
17,CCCSC1=N/C(=C\C=C\c2ccco2)C(=O)S1,31
18,COC(=O)c1ccc(C2Nc3ccc(/C(C)=N/NC(=O)C(OC)c4ccccc4)cc3C3C=CCC32)cc1 (stereo unspecified),40
19,CC(=O)c1ccc(NC(=S)N2CCC(O)CC2)cc1,23
